Test [1] concerns Plasmodium falciparum Sir2 (PF13_0152, Sir2A). Briefly: pfSir2 binders on small-molecule microarrays, primary screen, biochemical, small-molecule microarray, 635 nm fluorescence (AID 1098).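 Also: score merges spot fluorescence intensity with its signal-to-noise ratio.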 The note with it: small-molecule microarray binding, fluorescence 635 nm; higher = more signal.
Test [2] can be described thus: small-molecule microarray binders of probe aDKK1, primary screen, biochemical, biotinylated probe, 635/667 nm fluorescence (AID 1099).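 Also: score merges 667nm spot fluorescence with signal to noise across triplicate slides.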 The note with it: higher = more signal.
Test [3] is described as follows: small-molecule microarray binders of probe aCHRDL2, primary screen, biochemical, biotinylated probe, 635/667 nm fluorescence (AID 1100). The note with it: higher = more signal.
Test [4] can be described thus: splicing luciferase reporter signal modulators, primary screen, spliceosome inhibition project, cell-based, HEK293, splice +/- reporter (AID 1101).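 Also: HEK293 cells carrying a splicing-competent luciferase reporter gene; test concentration not given here.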 The note with it: luminescence, 24 h, higher = more signal, called active from +8 up or from −8 down.
Test [5] deals with Fibroblast growth factor 10 (Homo sapiens) (UniProt O15520). Nature of the test: FGF10 binders on small-molecule microarrays, primary screen, biochemical, small-molecule microarray, 635 nm fluorescence (AID 1102). The note with it: FGF10 binding, fluorescence 635 nm, higher = more signal.
The subject of test [6] is glycogen synthase kinase-3 (GSK3A per assay name; protocol says GSK3B). Briefly: GSK3 binders on small-molecule microarrays, primary screen, biochemical, small-molecule microarray, 635 nm fluorescence, GSK3A (AID 1103). Also: the record names both GSK3A and GSK3B. The note with it: small-molecule microarray binding, fluorescence 635 nm; higher = more signal.
Test [7] addresses Epidermal growth factor receptor (Homo sapiens) (UniProt P00533). Nature of the test: EGFR binders on small-molecule microarrays, primary screen, biochemical, small-molecule microarray, 635 nm fluorescence (AID 1104).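 Also: score merges 667 nm emission intensity with spot signal to noise over triplicate slides.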 The note with it: EGFR binding, higher = more signal.
Test [8] has as its target Follistatin-related protein 3 (Homo sapiens) (UniProt O95633). Briefly: FSTL3 binders on small-molecule microarrays, primary screen, biochemical, small-molecule microarray, 635 nm fluorescence (AID 1105).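 Also: score merges emission near 667 nm and signal to noise per printed spot across three slides.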 The note with it: FSTL3 binding, higher = more signal.
Test [9] concerns the target Dickkopf-related protein 1 (Homo sapiens) (UniProt O94907). Nature of the test: DKK1 binders on small-molecule microarrays, primary screen, biochemical, small-molecule microarray, 635 nm fluorescence scan (AID 1106).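 Also: score merges emission near 667 nm with signal to noise over three replicate slides.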 The note with it: DKK1 binding, higher = more signal.
In test [10] the test system is Inhibin beta A chain (activin A). Briefly: INHBA (activin A) binders on microarrays, primary screen, biochemical, small-molecule microarray, 635 nm fluorescence scan (AID 1107).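 Also: mouse activin A protein probed at 4.33 µg/mL on printed slides; score merges bound-protein fluorescence near 667 nm with spot signal-to-noise.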 The note with it: small-molecule microarray binding, higher = more signal.
The subject of test [11] is Human papillomavirus type 1a protein E7 (residues 44-93). Nature of the test: HPV1a E7 fragment binders on microarrays, primary screen, biochemical, small-molecule microarray, residues 44-93, 635 nm fluorescence (AID 1108).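 Also: E7 fragment applied at 1 µg/mL in TBST for 1 h at 4 C; score combines spot fluorescence with its signal to noise ratio.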 The note with it: small-molecule microarray binding, fluorescence 635 nm; higher = more signal.
Test [12] in a line: modulators of HCV replicon luciferase signal, primary screen, HCV replication inhibitor project, Huh7 cells, luciferase reporter (AID 1109).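 Also: huh7 hepatoma cells harbouring a luciferase neomycin HCV replicon reporter; luciferase luminescence as measure of HCV replicon replication; test concentration not given here.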 The note with it: 48 h, higher = more signal.
The target in test [13] is Left-right determination factor 2 (Homo sapiens) (UniProt O00292). Nature of the test: LEFTY2 binders on small-molecule microarrays, primary screen, biochemical, small-molecule microarray, 635 nm fluorescence scan (AID 1110). The note with it: LEFTY2 binding, higher = more signal.
For test [14], the target named is Calmodulin-1 (Homo sapiens) (UniProt P0DP23). Briefly: CALM1 binders on microarrays, EGTA buffer, profiling panel, biochemical, small-molecule microarray, Cy5-labelled CALM1 (AID 1111).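 Also: labelled calmodulin applied in Tris saline Tween buffer holding calcium plus EGTA and DTT.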 The note with it: Cy5-CALM1 binding fluorescence, higher = more signal.
The target is the same in test [15]. Nature of the test: calcium-bound CALM1 binders on microarrays, profiling panel, artefact control for SMM control-protein annotation, biochemical, small-molecule microarray, Cy5-labelled CALM1, plus calcium (AID 1112).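 Also: score merges spot fluorescence with signal to noise from triplicate slides.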 The note with it: Cy5-CALM1 binding fluorescence, higher = more signal.
Test [16] in a line: small-molecule microarray binders of probe aWnt5a, primary screen, biochemical, biotinylated probe, 635/667 nm fluorescence (AID 1113).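 Also: score merges 667 nm fluorescence intensity with signal-to-noise per printed feature.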 The note with it: higher = more signal.
The nature of test [17]: small-molecule microarray binders of probe aShh, primary screen, biochemical, biotinylated probe, 635/667 nm fluorescence (AID 1114).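 Also: probe is biotin-labelled aShh protein from a stem cell growth factor screen; measures binding of labelled protein to compounds printed on the slide; score merges feature fluorescence at 667 nm with signal-to-noise.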 The note with it: higher = more signal.
A short description of test [18]: small-molecule microarray binders of probe aNog, primary screen, biochemical, biotinylated probe, 635/667 nm fluorescence (AID 1115).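 Also: probe is biotinylated aNog protein used at 0.15 µg/mL for 1 h at 4 C; z-score combines 667 nm fluorescence of each spot with its signal to noise.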 The note with it: higher = more signal.
The target in test [19] is Torsin-1A-interacting protein 1 (Homo sapiens) (UniProt Q5JTV8). Briefly: LAP1 binders from COS7 cell lysate, primary screen, small-molecule microarray, 635/667 nm fluorescence (AID 1116). The note with it: COS7-hLAP1 lysate binding, 635 nm fluorescence, higher = more signal.
Test [20] has as its target Alpha-bungarotoxin (Bungarus multicinctus) (UniProt P60615). Briefly: alpha-bungarotoxin binders on microarray, profiling panel, artefact control for SMM control protein annotation, biochemical, small-molecule microarray, Alexa647 label, 635/667 nm fluorescence (AID 1117). The note with it: alpha-BTX-A647 binding fluorescence, higher = more signal.

Data on five compounds can be found in PubChem BioAssay.

The source made the active and inactive calls.

Chain of Dickkopf-related protein 1 (Homo sapiens) (O94907 whole entry, looked up): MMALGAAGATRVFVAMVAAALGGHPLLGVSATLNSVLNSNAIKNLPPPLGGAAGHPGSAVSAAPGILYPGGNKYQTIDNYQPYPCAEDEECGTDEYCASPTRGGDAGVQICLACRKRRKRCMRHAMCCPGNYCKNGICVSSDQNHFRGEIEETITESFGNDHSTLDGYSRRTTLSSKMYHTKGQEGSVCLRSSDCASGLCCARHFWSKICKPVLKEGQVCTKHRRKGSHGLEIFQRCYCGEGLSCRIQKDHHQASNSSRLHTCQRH
Chain of Epidermal growth factor receptor (Homo sapiens) (P00533 whole entry, looked up): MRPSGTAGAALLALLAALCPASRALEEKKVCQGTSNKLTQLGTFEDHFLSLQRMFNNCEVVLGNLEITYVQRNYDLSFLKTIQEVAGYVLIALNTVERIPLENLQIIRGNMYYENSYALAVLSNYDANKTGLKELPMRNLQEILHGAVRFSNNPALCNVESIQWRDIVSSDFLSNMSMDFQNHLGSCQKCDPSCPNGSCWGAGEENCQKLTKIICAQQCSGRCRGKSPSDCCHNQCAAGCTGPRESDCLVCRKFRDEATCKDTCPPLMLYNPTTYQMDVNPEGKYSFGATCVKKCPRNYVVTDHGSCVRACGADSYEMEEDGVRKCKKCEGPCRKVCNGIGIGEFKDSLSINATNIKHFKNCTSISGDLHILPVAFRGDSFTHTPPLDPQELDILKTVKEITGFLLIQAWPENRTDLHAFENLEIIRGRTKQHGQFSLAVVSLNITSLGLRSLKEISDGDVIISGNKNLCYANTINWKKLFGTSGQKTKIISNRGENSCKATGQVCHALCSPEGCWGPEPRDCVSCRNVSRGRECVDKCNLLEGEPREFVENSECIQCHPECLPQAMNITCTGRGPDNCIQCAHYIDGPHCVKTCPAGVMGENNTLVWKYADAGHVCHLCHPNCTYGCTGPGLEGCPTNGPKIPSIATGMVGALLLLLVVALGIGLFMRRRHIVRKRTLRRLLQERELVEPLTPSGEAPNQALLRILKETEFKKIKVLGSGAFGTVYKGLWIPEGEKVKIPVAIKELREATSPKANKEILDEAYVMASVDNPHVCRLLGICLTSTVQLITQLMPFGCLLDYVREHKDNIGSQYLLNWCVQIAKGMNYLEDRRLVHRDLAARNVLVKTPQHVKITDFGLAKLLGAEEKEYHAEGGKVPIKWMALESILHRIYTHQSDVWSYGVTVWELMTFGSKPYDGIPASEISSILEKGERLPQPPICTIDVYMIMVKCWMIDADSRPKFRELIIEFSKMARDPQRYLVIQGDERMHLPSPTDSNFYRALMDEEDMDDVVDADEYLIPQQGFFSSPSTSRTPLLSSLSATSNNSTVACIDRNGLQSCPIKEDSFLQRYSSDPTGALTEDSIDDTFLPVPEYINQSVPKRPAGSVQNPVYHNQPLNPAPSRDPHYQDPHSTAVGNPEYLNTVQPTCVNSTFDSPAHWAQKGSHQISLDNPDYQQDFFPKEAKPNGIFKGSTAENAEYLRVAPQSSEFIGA
Chain of Left-right determination factor 2 (Homo sapiens) (O00292 whole entry, looked up): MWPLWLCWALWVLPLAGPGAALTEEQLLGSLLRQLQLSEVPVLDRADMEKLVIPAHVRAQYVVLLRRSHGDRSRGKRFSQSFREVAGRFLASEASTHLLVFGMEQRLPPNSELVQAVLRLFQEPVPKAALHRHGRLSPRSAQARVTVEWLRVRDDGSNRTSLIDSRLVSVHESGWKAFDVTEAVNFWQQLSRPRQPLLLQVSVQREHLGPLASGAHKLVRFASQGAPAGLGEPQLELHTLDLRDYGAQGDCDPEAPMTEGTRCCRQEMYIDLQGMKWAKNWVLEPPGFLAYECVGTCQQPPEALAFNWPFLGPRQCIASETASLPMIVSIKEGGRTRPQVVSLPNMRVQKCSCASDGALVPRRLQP
Chain of Follistatin-related protein 3 (Homo sapiens) (O95633 whole entry, looked up): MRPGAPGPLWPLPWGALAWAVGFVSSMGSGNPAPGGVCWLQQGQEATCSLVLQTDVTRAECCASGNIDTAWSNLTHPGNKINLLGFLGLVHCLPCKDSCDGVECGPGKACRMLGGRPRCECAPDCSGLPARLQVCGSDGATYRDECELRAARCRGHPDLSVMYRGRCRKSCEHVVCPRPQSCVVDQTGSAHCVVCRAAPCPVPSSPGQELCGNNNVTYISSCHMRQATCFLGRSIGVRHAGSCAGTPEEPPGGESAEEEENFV
Chain of Torsin-1A-interacting protein 1 (Homo sapiens) (Q5JTV8 whole entry, looked up): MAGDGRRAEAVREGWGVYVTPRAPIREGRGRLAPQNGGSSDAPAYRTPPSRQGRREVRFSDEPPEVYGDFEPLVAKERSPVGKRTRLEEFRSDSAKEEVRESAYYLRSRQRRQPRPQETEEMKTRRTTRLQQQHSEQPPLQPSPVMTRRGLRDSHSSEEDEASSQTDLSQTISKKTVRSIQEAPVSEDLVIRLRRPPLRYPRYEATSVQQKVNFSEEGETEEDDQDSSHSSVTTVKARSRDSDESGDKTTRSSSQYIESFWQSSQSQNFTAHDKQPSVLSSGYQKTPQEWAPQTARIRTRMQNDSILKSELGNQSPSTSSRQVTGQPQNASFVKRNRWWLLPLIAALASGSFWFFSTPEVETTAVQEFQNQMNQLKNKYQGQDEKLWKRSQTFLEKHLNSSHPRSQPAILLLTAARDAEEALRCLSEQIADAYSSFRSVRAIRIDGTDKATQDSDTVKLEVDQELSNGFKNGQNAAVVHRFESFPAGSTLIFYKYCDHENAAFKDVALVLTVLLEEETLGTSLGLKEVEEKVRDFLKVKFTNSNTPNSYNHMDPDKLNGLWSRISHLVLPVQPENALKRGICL
Chain of Fibroblast growth factor 10 (Homo sapiens) (O15520 whole entry, looked up): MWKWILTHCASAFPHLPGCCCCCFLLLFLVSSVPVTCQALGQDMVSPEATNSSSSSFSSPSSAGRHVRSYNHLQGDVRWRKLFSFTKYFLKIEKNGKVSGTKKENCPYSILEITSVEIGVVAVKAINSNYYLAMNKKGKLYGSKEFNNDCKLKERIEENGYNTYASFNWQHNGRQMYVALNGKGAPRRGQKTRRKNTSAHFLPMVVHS
Chain of Alpha-bungarotoxin (Bungarus multicinctus) (P60615 whole entry, looked up): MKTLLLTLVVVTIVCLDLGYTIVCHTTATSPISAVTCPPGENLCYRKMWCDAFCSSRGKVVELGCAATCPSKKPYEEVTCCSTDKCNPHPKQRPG

In the case of `[N-]=[N+]=Nc1ccccc1C[C@]1(C(N)=O)COC(c2ccc(OCCCO)cc2)=N1`, the composite z-score was 0.219 in test [1]; 1.07 in [2]; 1.04 in test [3]; -0.128 in test [5]; -0.51 in [6]; -0.969 in test [7]. The composite z-score was -1.16 in test [8]; -1.18 in test [9]; 1.13 in test [10]; 0.66 in test [11]; -0.899 in [13]; 0.707 in [14]. In addition, the composite z-score was 0.694 in test [15]; -0.0462 in test [16]; 0.486 in [17]; 0.381 in test [18]; 1.02 in test [19]; -0.364 in test [20]. In addition, the z-score in [4] is -0.32 (inactive); in test [12], -1.17.

Turning to `COC(=O)[C@@]1(Cc2ccc(F)cc2)[C@H]2c3cc(C(=O)N(C)C)n(Cc4cccc5ccccc45)c3C[C@H]2CN1C(=O)c1ccccc1`, the composite z-score in [1] is 0.796; in [2] it was 0.926; in test [3], 1.04; in [5], 1.13; in [6], 0.111; in test [7], -0.953. For the same compound, the composite z-score in [8] was -0.242; in test [9], -1.02; in [10], 0.644; in test [11], 1.12; in test [13], -0.856; in test [14] it was 0.0818. For the same compound, the composite z-score in test [15] was 0.189; in test [16] it was 0.492; in [17] it was 1.76; in test [18] it was 1.53; in test [19], 1.17; in [20] it was -0.145. The z-score in test [4] was 0.551 (inactive); in test [12], -1.57.

On to `C=C(CCCC)/C(=C/C[C@@H](OC(C)=O)c1ccc(OCCO)cc1)c1cc(C(=O)OC)ccc1OC`, for which the composite z-score in test [1] is 1.14; in [2] it was 0.0822; in test [3] it was 0.411; in test [5], 0.151; in test [6], 0.244; in test [7], -0.597. In addition, the composite z-score in test [8] was -0.137; in test [9], -0.348; in [10], 0.763; in test [11], 0.722; in test [13], -0.103; in [14], -0.108. Further, the composite z-score in test [15] was -0.95; in test [16] it was -0.124; in test [17] it was -0.0769; in test [18] it was 0.408; in [19] it was 1.17; in test [20], 0.722. Besides, the figures for the z-score in test [4] and in test [12] were 0.374 (inactive) and -2.31, respectively.

Take `COc1ccc([Si](C)(C)[C@H]2[C@H](CCO)O[C@@]3(C(=O)N(Cc4ccccc4)c4ccc(NC(=O)[C@H](C)O)cc43)[C@@H]2C)cc1`: the composite z-score is 1.18 in [1]; 0.305 in [2]; 0.29 in [3]; 0.139 in test [5]; 0.0488 in test [6]; -0.0574 in [7]. For the same compound, the composite z-score in [8] was -0.0813; in test [9], -0.119; in [10], 0.209; in [11], 1.37; in [13], 0.424; in [14], 0.362. The composite z-score was 0.195 in [15]; 0.026 in [16]; -0.138 in test [17]; 0.514 in test [18]; 0.795 in test [19]; 0.627 in test [20]. The figures for the z-score in test [4] and in test [12] were -2.35 (inactive) and -5.05, respectively.

For `Cc1ccc(N2C(=O)c3ccccc3[C@@H](C(=O)NCCN3CCOCC3)[C@@H]2c2ccc(CO)cc2)nc1`, the composite z-score in [1] is 1.25; in [2] it was 0.0086; in [3], 0.685; in test [5] it was -0.329; in [6], -1.09; in test [7] it was -0.914. In addition, the composite z-score in test [8] was -0.799; in test [9] it was -0.459; in test [10], -0.382; in test [11] it was 0.113; in test [13] it was -1.29; in test [14], -0.287. Moreover, the composite z-score in test [15] was 0.609; in test [16], -0.1; in test [17] it was -0.214; in [18], -0.434; in test [19], -1.3; in test [20] it was -0.843. Moreover, the results for the z-score in test [4] and in test [12] were 0.17 (inactive) and 0.193, respectively.
